# Data: the supplement of paper PMC8540655
# Unmarked numbers belong to inactive results.
# Test system: Aedes aegypti larvae
# Experiment: larval motility relative to same well at 0 h (fraction); higher = more motile (less active compound), active = 0.4 or less
# Details: 10 µM
# Procedure, shortened: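 Aedes aegypti larvae, hatched in pond salt solution with yeast at 25 °C and collected after 18–24 h, were dispensed at about 10 per well (100 µL) in 96-well plates. Compounds were tested at 10 µM, 1% v/v DMSO, with solvent and larvicide control wells on each plate. INVAPP movies (200 frames, 100 ms intervals) were recorded at 0, 2 and 24 h. Relative motility is each well's score divided by its 0 h score, median of three independent larval batches.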
SMILES,larval motility (2 h),larval motility (24 h)
Fc1cccc(Cl)c1C1CC(c2ccc(Cl)cc2)Nc2nnnn21 (configuration not stated),1.01,1.08
Cc1c[nH]c(=O)nc1NCc1ccccc1,1.16,0.91
Cc1nc(Nc2ccc(F)cc2)nc(N2CCc3ccccc3C2C)c1C (configuration not stated),0.774,0.644
NC(=O)C(c1ccccc1)(c1ccccc1)[C@H]1CCCN(CCc2ccc3c(c2)CCO3)C1,0.612,0.78
Cc1ccccc1NC(=O)Nc1cccc([N+](=O)[O-])c1,1.19,1.34
Cc1oncc1C(=O)Nc1ccc(C(F)(F)F)cc1,0.743,0.744
CCCCCCCCC(CP(=O)(O)C(C)N)C(=O)O (configuration not stated),0.654,1.09
O=C(Cc1ccccc1F)Nc1nc2ccccc2[nH]1,0.888,0.669
NC[C@H]1O[C@H](O[C@H]2[C@H](O)[C@@H](O[C@H]3O[C@H](CO)[C@@H](O)[C@H](N)[C@H]3O)[C@H](N)C[C@@H]2N)[C@H](N)C[C@@H]1O,0.727,1.43
Nc1nnnn1CCOc1c2[nH]c3ccc(Cl)cc3c2cc2c1[nH]c1ccc(Cl)cc12,0.958,1.16
c1ccc(Cn2c(-c3ccccn3)nc3ccccc32)cc1,1.19,1.02
O=C(NC(=O)N1CCCc2ccccc21)c1cccc(Cl)c1,0.838,1.04
CCN(CC)CCCC(C)Nc1ccnc2cc(Cl)ccc12 (configuration not stated),0.715,0.484
Cc1onc(-c2ccccc2)c1-c1ccc(S(N)(=O)=O)cc1,0.513,0.435
CCCCc1ccc(S(=O)(=O)Nc2cc(C)on2)cc1,0.511,0.633
C=C(C)n1c(=O)n(Cc2ccccc2C)c2ccccc21,1.39,0.851
Cc1cc(-c2ccccc2)c(C(=O)C(=O)Nc2ccc(N3CCN(c4ncc(F)cn4)CC3)cc2)n1C,0.636,0.529
O=[N+]([O-])/C(Br)=C/c1ccc(Br)o1,1.13,0.796
CCNC(=O)Nc1cn2c(-c3ncc(CC)cn3)cc(-c3cccnc3)cc2n1,0.892,0.894
Oc1cc(-c2cccc3ccccc23)[nH]n1,0.626,0.554
N=C(N)c1ccc(COc2ccc(Cl)cc2)cc1,1.16,0.589
CNC(=O)C1O[C@@H](n2cnc3c(NCc4cccc(I)c4)nc(Cl)nc32)[C@H](O)[C@@H]1O (some centres not stated),0.688,0.817
CO/N=C(\C(=O)N[C@@H]1C(=O)N2C(C(=O)OCOC(=O)C(C)(C)C)=C(/C=C\c3scnc3C)CS[C@H]12)c1csc(N)n1,1.51,1.18
O=C(c1ccccc1)N1CCN(c2ccccc2NC(=O)C(Cl)(Cl)Cl)CC1,1.33,0.669
Cc1cc(NS(=O)(=O)c2ccc(-c3ccc(F)cc3F)cc2)no1,0.769,0.77
N=c1n(CCN2CCCCC2)c2ccccc2n1CC(O)COc1ccc(Cl)cc1Cl (configuration not stated),1.02,0.502

SMILES,larval motility (2 h),larval motility (24 h)
CC(C)c1ccc(COc2cccc(-c3cc(S(C)=O)c(C#N)c(=O)[nH]3)c2)cc1 (configuration not stated),0.682,0.447
Nc1nc(O)c(Br)c(-c2ccccc2)n1,0.633,0.648
Cc1ccc(S(=O)(=O)Nc2cccc3cccnc23)cc1,1.02,0.566
COc1cc(Cc2cnc(N)nc2N)cc(OC)c1OC,0.864,0.829
Cc1c(CN(C)C(=O)/C=C/c2cnc3c(c2)C(C)(C)C(=O)N3)oc2ccccc12,1.24,1.15
CC1CN(c2ncnc3c2c(-c2ccccc2)cn3-c2ccc(F)cc2)CC(C)O1 (configuration not stated),0.791,0.856
CCNC(=O)Nc1cc2c(-c3ccnc(C)c3)ccc(CNC(=O)OC)c2cn1,0.695,0.931
Cc1cccc(CC(=O)N[C@H]2CCOC2=O)c1,1.05,1.31
O=C(Nc1ccc(Cl)c(C(F)(F)F)c1)C(CCCl)C(=O)Nc1ccc(Cl)c(C(F)(F)F)c1,0.848,0.397 (active)
CC(C)C(=O)N[C@H]1[C@H]([C@H](O)[C@H](O)CO)OC(C(=O)O)=C[C@@H]1N=[N+]=[N-],1.64,1.56
O=C1CCC(N2C(=O)c3ccccc3C2=O)C(=O)N1 (configuration not stated),1.17,1.13
CC(C)(C)OC(=O)NCc1ccc(C(=O)N[C@H]2CCOC2=O)cc1,0.701,0.769
CCCCCc1ccc(C(=O)NCCn2cc(CCCCCc3cnc(N)[nH]3)nn2)cc1,0.643,0.914
CCNC(=O)Nc1cc(-c2ccccc2)c(-c2cncc(C(=O)O)c2)cn1,0.236 (active),0.433
CC[C@@H](CO)NCCN[C@@H](CC)CO,0.527,0.604
C[C@@H](NC(=O)c1cccc(-c2c[nH]c(-c3cc4ccccc4cn3)n2)c1)c1ccc(F)cc1,0.628,0.997
CO[C@@]1(NC(=O)Cc2cccs2)C(=O)N2C(C(=O)O)=C(COC(N)=O)CS[C@@H]21,0.909,1.17
COc1ccc(C)cc1NC(=O)c1ccc(S(=O)(=O)N2CCCCC2)cc1,1.12,1.26
COc1ccc2c(c1OC)C(=O)OC2C1c2c(cc3c(c2OC)OCO3)CCN1C (configuration not stated),0.987,0.828
O=C(NCc1ncc(C(F)(F)F)cc1Cl)c1c(Cl)cccc1Cl,1.3,1.42
CC[C@H](NC(=O)[C@H](C)NC)C(=O)N1C[C@@H](O)C[C@H]1Cc1c(-c2[nH]c3cc(F)ccc3c2C[C@@H]2C[C@H](O)CN2C(=O)[C@H](CC)NC(=O)[C@H](C)NC)[nH]c2cc(F)ccc12,0.407,0.89
COc1cc(NCc2ccc3nc(N)nc(N)c3c2C)cc(OC)c1OC,0.5,0.356 (active)
O=C(Nc1nnc(-c2ccc(Cl)cc2)o1)c1ccc(F)cc1,1.18,0.816
Cc1nc2ccc(Cl)cc2c(-c2ccccc2)c1CC(=O)O,0.615,1.02
CC(=O)N1CCN(c2ccc(OCC3COC(Cn4ccnc4)(c4ccc(Cl)cc4Cl)O3)cc2)CC1 (configuration not stated),0.527,1.14
